# Experimental data as given in PubChem BioAssay (NCATS).
# Results filed as inconclusive are left out. A call without a number means that no potency is given here. The source made the active and inactive calls. Calls come from the whole dose curve; as a rule, active = well fitted inhibition curve with a large enough effect; inconclusive = small, poorly fitted or top-dose-only effect; inactive = flat fitted curve, though single readings scatter.
# What was measured:
# [1] = tested on: CRL-7250; test: qHTS assay to identify novel small-molecules to repurpose for Merkel cell carcinoma treatment (AID 1296009); conditions: MCC and control cell lines, CellTiter-Glo viability, 72 h; series mostly up to 44.8 µM
# In short: (§1)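 CellTiter-Glo luminescence after 72 hr compound exposure at 37 degree celsius gave cell viability. Libraries NPC and MIPE were run as 8- and 11-point dose responses; RLUs normalized to DMSO (negative) and no-cell (cytotoxicity) controls.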
# [2] = tested on: PC15; test: qHTS profiling for inhibitors of Plasmodium falciparum proliferation (AID 504749); note: potency is the fitted concentration of half-maximal effect; conditions: P. falciparum in erythrocytes, SYBR Green DNA, 72 h; series mostly up to 28.7 µM
# In short: (§2)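 SYBR Green fluorescence (ex 485 nm, em 535 nm) reports parasite DNA after 72 h compound exposure of infected red cells at 0.3% parasitemia, 2.5% hematocrit; signal normalized to 0.29 uM artemisinin and vehicle wells.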
# [3] = tested on: PC26; test: as above; conditions: P. falciparum in erythrocytes, SYBR Green DNA, 72 h; series mostly up to 28.7 µM
# In short: as §2
# [4] = tested on: PC49; test: as above; conditions: P. falciparum in erythrocytes, SYBR Green DNA, 72 h; series mostly up to 28.7 µM
# In short: as §2
# [5] = tested on: SC27B; test: as above; conditions: P. falciparum in erythrocytes, SYBR Green DNA, 72 h; series mostly up to 28.7 µM
# In short: as §2
# [6] = tested on: TAB109; test: as above; conditions: P. falciparum in erythrocytes, SYBR Green DNA, 72 h; series mostly up to 28.7 µM
# In short: as §2
# [7] = tested on: TAB113; test: as above; conditions: P. falciparum in erythrocytes, SYBR Green DNA, 72 h; series mostly up to 28.7 µM
# In short: as §2
# [8] = tested on: TAB165; test: as above; conditions: P. falciparum in erythrocytes, SYBR Green DNA, 72 h; series mostly up to 28.7 µM
# In short: as §2
# [9] = tested on: W2; test: as above; conditions: P. falciparum in erythrocytes, SYBR Green DNA, 72 h; series mostly up to 28.7 µM
# In short: as §2
# [10] = tested on: HACAT; test: qHTS assay to identify novel small-molecules to repurpose for Merkel cell carcinoma treatment (AID 1296009); conditions: MCC and control cell lines, CellTiter-Glo viability, 72 h; at 44.8 µM (top of the series) unless noted
# In short: as §1
# [11] = tested on: MCC-13; test: as above; conditions: MCC and control cell lines, CellTiter-Glo viability, 72 h; series mostly up to 46 µM
# In short: as §1
# [12] = tested on: MKL-1; test: as above; conditions: MCC and control cell lines, CellTiter-Glo viability, 72 h; series mostly up to 46 µM
# In short: as §1
# [13] = tested on: MKL-2; test: as above; conditions: MCC and control cell lines, CellTiter-Glo viability, 72 h; series mostly up to 46 µM
# In short: as §1
# [14] = tested on: MCC-26; test: as above; conditions: MCC and control cell lines, CellTiter-Glo viability, 72 h; series mostly up to 46 µM
# In short: as §1
# Note: nearly all actives have a fitted effect of over 60% in size.
structure (smiles),measurement,setting,value
CCOc1ccc2ccccc2c1C(=O)N[C@@H]1C(=O)N2[C@@H]1SC(C)(C)[C@@H]2C(=O)O,outcome,[1],inactive
Cc1ccccc1C(OCCN(C)C)c1ccccc1 (stereo not given),outcome,[1],inactive
CNS(=O)(=O)Cc1ccc2[nH]cc(CCN(C)C)c2c1,outcome,[1],inactive
CCN(CCO)CCCC(C)Nc1ccnc2cc(Cl)ccc12 (stereo not given),outcome,[1],inactive [at 4.96 µM]
CNS(=O)(=O)CCc1ccc2[nH]cc(C3CCN(C)CC3)c2c1,outcome,[1],inactive
CC(C)Nc1cccnc1N1CCN(C(=O)c2cc3cc(NS(C)(=O)=O)ccc3[nH]2)CC1,outcome,[1],inactive
CN(C)c1nc(N(C)C)nc(N(C)C)n1,outcome,[1],inactive
CC(=O)Nc1nnc(S(N)(=O)=O)s1,outcome,[1],inactive
Cc1cccc(C)c1OCC(C)N (stereo not given),outcome,[1],inactive
CN1CCC(=C2c3ccccc3C=Cc3ccccc32)CC1,outcome,[1],inactive
CN1CCN(CCCN2c3ccccc3Sc3ccc(Cl)cc32)CC1,outcome,[1],inactive
CC(C(=O)O)c1cccc(C(=O)c2ccccc2)c1 (stereo not given),outcome,[1],inactive
COc1ccccc1OCC(O)COC(N)=O (stereo not given),outcome,[1],inactive
C[C@H]1O[C@H](O[C@H]2[C@H](O)[C@@H](O)[C@@H](O[C@H]3[C@H](O)[C@@H](O)[C@H](O)O[C@@H]3CO)O[C@@H]2CO)[C@H](O)[C@@H](O)[C@@H]1N[C@H]1C=C(CO)[C@@H](O)[C@H](O)[C@H]1O,outcome,[1],inactive
C=C(C)[C@H]1Cc2c(ccc3c2O[C@@H]2COc4cc(OC)c(OC)cc4[C@@H]2C3=O)O1,Potency,[2],inactive
same,Potency,[3],inactive
same,Potency,[4],inactive
same,Potency,[5],inactive
same,Potency,[6],inactive
same,Potency,[7],inactive
same,Potency,[8],inactive
CC(S)C(=O)NCC(=O)O (stereo not given),outcome,[1],inactive
Cc1ccc(S(=O)(=O)NC(=O)NN2CCCCCC2)cc1,outcome,[1],inactive
CC12CC3CC(C)(C1)CC(N)(C3)C2,outcome,[1],inactive
CCCCc1ncc(/C=C(\Cc2cccs2)C(=O)O)n1Cc1ccc(C(=O)O)cc1,outcome,[1],inactive
Cc1[nH]c(=O)c(C#N)cc1-c1ccncc1,outcome,[1],inactive
O=c1[nH]c2ccccc2n1C1CCN(CCCC(c2ccc(F)cc2)c2ccc(F)cc2)CC1,Potency,[2],inactive
same,Potency,[4],inactive
same,Potency,[5],inactive
same,Potency,[6],inactive
same,Potency,[7],inactive
same,Potency,[9],3.79 µM (active)
C[C@@H](NCCCc1cccc(C(F)(F)F)c1)c1cccc2ccccc12,outcome,[1],inactive
CC1OC(C)OC(C)O1 (stereo not given),Potency,[2],inactive
same,Potency,[3],inactive
same,Potency,[4],inactive
same,Potency,[5],inactive
same,Potency,[6],inactive
same,Potency,[7],inactive
same,Potency,[8],inactive
same,Potency,[9],inactive
same,outcome,[10],inactive
same,Potency,[11],inactive
same,Potency,[12],inactive
same,Potency,[13],inactive
O=C(c1ccc(OCCN2CCCCC2)cc1)c1c(-c2ccc(O)cc2)sc2cc(O)ccc12,outcome,[1],inactive
CCN(CC)CCOC(=O)C1(C2CCCCC2)CCCCC1,outcome,[1],inactive
O=c1[nH]c2ccccc2n1CCCN1CCC(n2c(=O)[nH]c3cc(Cl)ccc32)CC1,Potency,[2],7.94 µM (active)
same,Potency,[3],6.75 µM (active)
same,Potency,[4],inactive
same,Potency,[6],5.01 µM (active)
same,Potency,[8],4.47 µM (active)
same,Potency,[9],6.75 µM (active)
same,outcome,[1],inactive
same,Potency,[11],inactive
same,Potency,[14],inactive
same,Potency,[12],inactive
same,Potency,[13],inactive
Cc1ccc(S(=O)(=O)NC(=O)NN2CC3CCCC3C2)cc1 (stereo not given),outcome,[1],inactive
CS(=O)c1ccc(-c2nc(-c3ccc(F)cc3)c(-c3ccncc3)[nH]2)cc1 (stereo not given),outcome,[1],inactive
CCCNC(=O)NS(=O)(=O)c1ccc(Cl)cc1,outcome,[1],inactive
COc1cc(C(C)=O)ccc1OCCCN1CCC(c2noc3cc(F)ccc23)CC1,outcome,[1],inactive
O=C(O)CCNC(=O)c1ccc(N=Nc2ccc(O)c(C(=O)O)c2)cc1,outcome,[1],inactive
CN(C)[C@@H]1C(=O)C(C(N)=O)=C(O)[C@@]2(O)C(=O)C3=C(O)c4c(O)ccc(Cl)c4[C@@H](O)[C@H]3C[C@@H]12,outcome,[1],inactive
CNCC[C@H](Oc1cccc2ccccc12)c1cccs1,outcome,[1],inactive
CCN(CC)CCCC(C)Nc1ccnc2cc(Cl)ccc12 (stereo not given),outcome,[1],inactive [at 9.27 µM]
O=C1N=C(O)CN1/N=C/c1ccc(-c2ccc([N+](=O)[O-])cc2)o1,outcome,[1],inactive
O=C1NC(=O)C(c2ccccc2)(c2ccccc2)N1,outcome,[1],inactive
Nc1ccc(O)c(C(=O)O)c1,outcome,[1],inactive
CN(C)C(=N)N=C(N)N,outcome,[1],inactive
